This note sets out measurements from publication PMC5540273 (PLoS ONE, 2017).

Each structure is given as a SMILES string.
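Also: KINOMEscan kinase panel screen.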

In the assay the test system is T1, MINK.
T1 construct: gene MINK1
Conditions: concentration: 1 μM, replicates: in singlicate; n = 1.
For the molecule `O=C(Nc1cccc(-c2nn3ncccc3c2-c2ccnc(Nc3cccc(C(F)(F)F)c3)n2)c1)c1c(F)cccc1F` [GSK299495], the “%Inh” value came out at 0%.

On to `O=C(c1ccc(-c2cc(-c3c[nH]nc3-c3ccccn3)ccn2)cc1)N1CCOCC1` [GW812171], for which the “%Inh” value was 40%.

As for `Cc1cccc(Cn2ccn3c(=O)cc(N4CCOCC4)nc23)c1` [GSK2297542], the “%Inh” value is reported as 7%.

Consider `NS(=O)(=O)c1cccc(-c2ccc3ncc(N4CCOCC4)nc3c2)c1` [GSK1535721], for which the “%Inh” value came to 27%.

Turning to `CCc1ccnc(/C=C/c2n[nH]c3cc(Sc4ccccc4C(=O)NC)ccc23)c1`, the “%Inh” value came to 34%.

For `O=c1cc(N2CCOCC2)nc2n(Cc3cccc(C(F)(F)F)c3)ccn12` [GSK2297543], the “%Inh” value stood at 0%.

For the molecule `COC(=O)Nc1nc2cc(Oc3ccc(NC(=O)Nc4cc(F)ccc4F)cc3)ccc2[nH]1.Cl` [GW701424], the “%Inh” value is reported as 5%.

For `NS(=O)(=O)CCc1cccc(Nc2nccc(-c3c(-c4cccc(NC(=O)c5c(F)cccc5F)c4)nn4ccccc34)n2)c1` [GSK336735], the “%Inh” value was determined as 62%.

For the molecule `O=C(NCCNc1ccnc(Nc2ccc(F)cc2)n1)c1cc2ccccc2s1` [GSK1379874], the “%Inh” value worked out at 7%.

For the molecule `CC(C)(C)n1cnc2c(N)ncnc21` [SKF-97359], the “%Inh” value came out at 0%.

With `COc1cc2c(cc1OC[C@@H](O)CO)ncc1c3ccc(C#N)cc3[nH]c21`, the “%Inh” value is recorded as 91.9%.

`O=C(NCCNc1ccnc(Nc2ccc(F)cc2)n1)Nc1ccccc1F` [GSK1379880]: the “%Inh” value is 0%.

As for `Fc1ccc(-c2ncn(CCCN3CCOCC3)c2-c2ccccn2)cc1` [SB-211742], the “%Inh” value was 0%.

Regarding `O=C(Nc1n[nH]c2cc(-c3cccc(F)c3)ccc12)C1CC1` [SB-735464], the “%Inh” value came to 61%.

For `Cc1nnc(-c2ccc(C)c(-c3ccc(C(=O)Nc4ccc(NS(C)(=O)=O)cc4)cc3)c2)o1` [GW702865], the “%Inh” value is 19%.

`CNc1ncnc2[nH]ncc12` [SKF-18355]: the “%Inh” value worked out at 18%.

Turning to `Cc1cccc(-c2nc(-c3ccc(S(C)(=O)=O)cc3)sc2-c2ccncc2)c1`, the “%Inh” value is recorded as 16%.

On to `Nc1nc(-c2ccc3c(N)n[nH]c3c2)cc(N2CCCC2)n1` [GSK2227430], for which the “%Inh” value is 10%.

As for `Fc1ccc(-c2ncn(CCCN3CCOCC3)c2-c2cccnc2)cc1` [SB-211743], the “%Inh” value is recorded as 16%.

As for `[2H]C([2H])(c1cccc(C(F)(F)F)c1C)n1ccn2c(=O)nc(N3CCOCC3)cc12` [GSK2336394], the “%Inh” value turned out to be 0%.

In the case of `c1ccc(-c2cc(-c3c[nH]nc3-c3ccccn3)ccn2)cc1` [GW576604], the “%Inh” value is on record as 71%.

For the molecule `CCc1nc(-c2cccc(C)c2)c(-c2ccnc(NCc3ccccc3)c2)s1`, the “%Inh” value is reported as 2%.

On to `Cn1ccc2ncnc(Oc3ccc(NC(=O)Nc4ccncc4)c(Cl)c3)c21`, for which the “%Inh” value is given as 0%.

For the molecule `COCCNC(=O)c1ccc(-c2cc(C(=O)NC3CC3)cc(F)c2C)cc1` [GW868318], the “%Inh” value came to 23%.

Take `O=C1NC(=O)C(N2CCc3ccccc32)=C1c1cccc(Cl)c1` [SB-408010]: the “%Inh” value is reported as 0%.

Take `CN(C1=C(c2ccccc2)C(=O)NC1=O)c1ccccc1` [SB-334860]: the “%Inh” value is recorded as 23%.

With `NCC(NC(=O)c1cc(-c2cn[nH]c2)c(-c2ccnc3[nH]ccc23)s1)c1ccccc1.O=C(O)C(F)(F)F.O=C(O)C(F)(F)F` (stereo not shown) [GSK1325775], the “%Inh” value came out at 59%.

For `COc1ccc(Nc2nccc(N3CCC(NC(=O)Nc4cccc(C(C)=O)c4)C3)n2)cc1` (stereo not shown) [GSK1379731], the “%Inh” value is 0%.

Take `Cn1cc(-c2ccc3c(c2)CCN3C(=O)Cc2ccccc2Cl)c2c(N)ncnc21` [GSK2608885]: the “%Inh” value worked out at 8%.

`O=c1cc(N2CCOCC2)nc2n(Cc3cccc(F)c3)ccn12` [GSK2297430]: the “%Inh” value was 0%.

Regarding `CN(C(=O)c1ccc(-c2cc(-c3c[nH]nc3-c3ccccn3)ccn2)cc1)C1CCOCC1` [GW810083], the “%Inh” value was found to be 8%.

In the case of `CC(=O)Nc1ccc(COc2ccc(Nc3ccnc4cc(-c5ccccn5)ccc34)cc2)cc1.Cl` [GW440148], the “%Inh” value is recorded as 11%.

With `NS(=O)(=O)c1cccc(-c2ccc3nccc(-c4cccc(S(N)(=O)=O)c4)c3c2)c1` [GW867253], the “%Inh” value is recorded as 27%.

In the case of `N#Cc1c(N2CCOCC2)sc(-c2ccn[nH]2)c1-c1ccc(Cl)cc1`, the “%Inh” value came out at 12%.
